Measured values published in the supplement of paper PMC9694430.
Where a name gives a salt, the structure may show the parent alone.

Experiments:
Test in all cases: thermal shift delta Tm vs DMSO control; higher = stronger stabilization (binding)
Settings in all cases: 12.5 µM; protein concentration 2 µM
LOC_OS01G01410-cb001 = tested on: LOC_OS01G01410-cb001
Summary of the method: (§1)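 Thermal shift values come from differential scanning fluorimetry on purified rice kinase domains made in E. coli, with melting temperatures obtained from Boltzmann fits. Samples of 19.5 μl held 2 μM kinase, 100 mM potassium phosphate pH 7.5, 150 mM NaCl, 10% glycerol, 5 × SYPRO Orange and compound in DMSO, and were heated from 25°C to 95°C at 0.05°C/s. Each shift is a triplicate mean relative to the DMSO-only protein sample.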

LOC_OS01G02750-cb003 = tested on: LOC_OS01G02750-cb003
Summary of the method: as §1

LOC_OS01G10900-cb004 = tested on: LOC_OS01G10900-cb004
Summary of the method: as §1

LOC_OS01G13800-cb001 = tested on: LOC_OS01G13800-cb001
Summary of the method: as §1

LOC_OS01G14860-cb001 = tested on: LOC_OS01G14860-cb001
Summary of the method: as §1

LOC_OS01G21960-cb002 = tested on: LOC_OS01G21960-cb002
Summary of the method: as §1

LOC_OS01G39600-cb002 = tested on: LOC_OS01G39600-cb002
Summary of the method: as §1

LOC_OS01G48390-cb002 = tested on: LOC_OS01G48390-cb002
Summary of the method: as §1

LOC_OS01G51400-cb002 = tested on: LOC_OS01G51400-cb002
Summary of the method: as §1

LOC_OS01G52050-cb004 = tested on: T1, LOC_OS01G52050-cb004
T1 sequence (whole entry): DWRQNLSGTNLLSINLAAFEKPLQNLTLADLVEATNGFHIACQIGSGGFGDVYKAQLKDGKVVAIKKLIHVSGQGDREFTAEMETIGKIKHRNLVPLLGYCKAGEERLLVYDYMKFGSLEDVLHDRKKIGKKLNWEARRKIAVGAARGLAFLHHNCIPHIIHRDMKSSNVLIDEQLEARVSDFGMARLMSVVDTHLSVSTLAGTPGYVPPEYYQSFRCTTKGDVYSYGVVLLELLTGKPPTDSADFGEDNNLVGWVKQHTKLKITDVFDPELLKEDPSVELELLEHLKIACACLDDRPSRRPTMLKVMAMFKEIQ
Summary of the method: as §1

LOC_OS01G57100-cb003 = tested on: LOC_OS01G57100-cb003
Summary of the method: as §1

LOC_OS01G60330-cb001 = tested on: LOC_OS01G60330-cb001
Summary of the method: as §1

LOC_OS01G60700-cb002 = tested on: LOC_OS01G60700-cb002
Summary of the method: as §1

LOC_OS01G63280-cb003 = tested on: LOC_OS01G63280-cb003
Summary of the method: as §1

LOC_OS01G67340-cb003 = tested on: LOC_OS01G67340-cb003
Summary of the method: as §1

LOC_OS01G70970-cb002 = tested on: LOC_OS01G70970-cb002
Summary of the method: as §1

LOC_OS02G07810-cb001 = tested on: LOC_OS02G07810-cb001
Summary of the method: as §1

LOC_OS02G08530-cb003 = tested on: LOC_OS02G08530-cb003
Summary of the method: as §1

LOC_OS02G14120-cb001 = tested on: LOC_OS02G14120-cb001
Summary of the method: as §1

LOC_OS02G17970-cb001 = tested on: LOC_OS02G17970-cb001
Summary of the method: as §1
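Also: purified Escherichia coli-expressed rice kinase domain construct.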

SMILES	thermal shift delta Tm (LOC_OS01G01410-cb001) [°C]	thermal shift delta Tm (LOC_OS01G02750-cb003) [°C]	thermal shift delta Tm (LOC_OS01G10900-cb004) [°C]	thermal shift delta Tm (LOC_OS01G13800-cb001) [°C]	thermal shift delta Tm (LOC_OS01G14860-cb001) [°C]	thermal shift delta Tm (LOC_OS01G21960-cb002) [°C]	thermal shift delta Tm (LOC_OS01G39600-cb002) [°C]	thermal shift delta Tm (LOC_OS01G48390-cb002) [°C]	thermal shift delta Tm (LOC_OS01G51400-cb002) [°C]	thermal shift delta Tm (LOC_OS01G52050-cb004) [°C]	thermal shift delta Tm (LOC_OS01G57100-cb003) [°C]	thermal shift delta Tm (LOC_OS01G60330-cb001) [°C]	thermal shift delta Tm (LOC_OS01G60700-cb002) [°C]	thermal shift delta Tm (LOC_OS01G63280-cb003) [°C]	thermal shift delta Tm (LOC_OS01G67340-cb003) [°C]	thermal shift delta Tm (LOC_OS01G70970-cb002) [°C]	thermal shift delta Tm (LOC_OS02G07810-cb001) [°C]	thermal shift delta Tm (LOC_OS02G08530-cb003) [°C]	thermal shift delta Tm (LOC_OS02G14120-cb001) [°C]	thermal shift delta Tm (LOC_OS02G17970-cb001) [°C]
N[C@@H]1CCCN(c2c(/C=C3\SC(=O)NC3=O)cccc2-c2ccccc2)C1	0.41	0.59	0.27	-0.81	0.66	0.65	0.1	0.27	0	-0.01	0.49	-0.07	0.8	-0.31	-0.25	0.19	0.55	0.62	-0.31	-0.03
CC(C)CCN1c2nc(Nc3cc(F)c(O)c(F)c3)ncc2N(C)C(=O)C1C (stereo unspecified)	2.96	1.52	2.63	0.08	3.74	1.92	3.67	1.58	0.67	5.38	1.71	6.27	2.07	7.85	8.73	4.67	1.13	2.78	3.11	1.38
Cc1ccc(NC(=O)c2cccc(N(C)C)c2)cc1NC(=O)c1ccc(O)cc1	0.45	0.15	0.12	0.36	0.44	0.92	-0.01	0.9	0.37	0.36	2.98	1.17	1.43	0.32	-0.19	0.28	1.54	1.03	0.45	0.95
COc1nccc(-c2c(-c3ccc(F)cc3)ncn2C2CCC(O)CC2)n1 (stereo unspecified)	-0.16	1.24	-0.06	0.22	-0.06	0.69	-0.45	0.16	0.24	0.27	1.45	1.05	0.84	0.44	0.6	0.09	0.67	0.39	-0.37	0.65
Cc1cc(C(C)Nc2ccccc2)c2nc(N3CCOCC3)cc(=O)n2c1 (stereo unspecified)	1.33	-0.12	0.5	0.23	1.25	0.01	0.8	1.36	0.16	0.56	0.23	1.22	0.52	-0.26	-0.69	0.34	0.27	0.37	0	0.24
Cc1cc(Nc2nc(N[C@@H](C)c3ccc(F)cc3)c(C#N)cc2F)n[nH]1	4.59	1.83	0.46	-0.07	5.09	1.28	4.3	5.61	0.07	0.63	0.56	7.34	0.15	0.61	-0.08	1.7	0.48	1.49	7.95	0.2
CN1CCN(c2ccc(Nc3cc(-c4cccc(-n5ccc6cc(C7CC7)cc(F)c6c5=O)c4CO)cn(C)c3=O)nc2)CC1	0.08	-0.04	0.34	-0.27	0.17	0.86	–	0.24	0.38	0.27	0.99	0.83	1.11	0.24	-0.1	1.04	0.37	1.24	0.2	0.75
CC1(C)C=Cc2c(ccc3c2OC[C@@H](c2ccc(O)cc2O)C3)O1 [Glabridin]	0.95	3.18	2.07	0.08	1.32	1.14	2.12	1.81	1.35	4.83	0.87	2.93	-0.87	3.61	0.86	1.29	-0.38	0.24	0.34	0.51
Cc1ccc(C(=O)Nc2cccc(C(F)(F)F)c2)cc1Nc1nc(-c2cccnc2)nc2c1cnn2C	1.82	7.19	1.25	1.68	1.28	2.07	–	2.62	1.11	2.93	2.35	2.86	1.11	0.24	0.79	0.92	1.8	1.77	0.87	2.02
C[C@H]1CNCCCN1S(=O)(=O)c1cccc2cncc(F)c12 [Ripasudil (K-115) hydrochloride dihydrate]	0.29	1.34	0.28	1.05	0.24	0.88	0.39	0.68	0.21	0.63	0.7	1.17	1.6	0.79	0.45	0.28	1.1	0.65	1.57	1.75
CO[C@H]1C[C@@H]2CC[C@@H](C)[C@@](O)(O2)C(=O)C(=O)N2CCCC[C@H]2C(=O)O[C@H]([C@H](C)C[C@@H]2CC[C@H](n3cnnn3)[C@H](OC)C2)CC(=O)[C@H](C)/C=C(\C)[C@@H](O)[C@@H](OC)C(=O)[C@H](C)C[C@H](C)/C=C/C=C/C=C/1C [Zotarolimus(ABT-578)]	0.49	0.69	0.11	-0.04	0.22	1.09	–	1.07	0.06	1	2.14	2.43	1.29	0.68	0.45	0.71	1.19	0.56	0.48	1.06
Cn1c(Nc2ccc(C(F)(F)F)cc2)nc2cc(Oc3ccnc(-c4ncc(C(F)(F)F)[nH]4)c3)ccc21	2.71	15.5	2.13	3.67	5.02	4.72	5.68	4.18	–	6.02	4.82	16.6	0.58	24.5	1.4	1.63	3.92	0.26	0.77	2.38
